62 compounds from PubChem BioAssay AID504332 (National Center for Advancing Translational Sciences (NCATS), 2011) can be followed below.

Structures are written as SMILES. The whole screen tested about 350,000 compounds, of which about 31,000 (8.9%) were called active. Where a call stands in place of a potency, no number is given. Another 15% or so got no clear call; they are omitted. The full list was thinned out, with actives kept by preference. A number with no mark means an inactive call. Calls come from the whole dose curve; as a rule, active = well fitted inhibition curve with a large enough effect; inconclusive = small, poorly fitted or top-dose-only effect; inactive = no such curve, though single readings can be large or run the other way.
Potency is the fitted concentration of half-maximal effect.

Chain of Histone-lysine N-methyltransferase EHMT2 (Homo sapiens) (Q96KQ7 913-1193 limits assumed): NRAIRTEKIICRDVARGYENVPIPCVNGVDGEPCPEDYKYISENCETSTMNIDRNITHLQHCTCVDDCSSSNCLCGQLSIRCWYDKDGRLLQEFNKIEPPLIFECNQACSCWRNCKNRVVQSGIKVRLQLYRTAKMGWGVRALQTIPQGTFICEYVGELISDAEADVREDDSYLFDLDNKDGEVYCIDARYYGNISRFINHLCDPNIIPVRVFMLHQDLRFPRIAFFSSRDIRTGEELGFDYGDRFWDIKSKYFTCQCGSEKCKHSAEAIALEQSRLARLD

In the test the target is Histone-lysine N-methyltransferase EHMT2 (Homo sapiens) (UniProt Q96KQ7). Put plainly: qHTS Assay for Inhibitors of Histone Lysine Methyltransferase G9a. Note: nearly all actives have a fitted effect of over 75% in size. The settings on record: G9a H3K9 monomethylation, AlphaScreen, 2 h; series mostly up to 59 µM. From the text:
Methylated lysines, on the N-terminal tails of histone proteins serve as epigenetic markers to recruit factors that can then modify local chromatin structure to lead to functional consequences. G9a and other members of the SUV39 family of the SET domain-containing superfamily of histone lysine methyltransferases (HMT) have been identified to specifically methylate Lys9 of histone H3 (H3K9). G9a catalyzes the mono- and di-methylation of H3K9 in mammalian euchromatic regions, where the resulting H3K9me2 is indicative of transcriptional repression. […] The inhibition of G9a will result in transcriptional activation and work synergistically with DNA methyltransferase and histone deacetylase inhibitors, to kill cancer cells. This qHTS assay for identification of G9a inhibitors is a chemiluminescence based AlphaScreen (PerkinElmer). Methylation of biotinylated-histone peptide is measured through specific antibody-based detection, in conjunction with streptavidin-coated donor and anti-IgG antibody-coated acceptor beads. The method is particularly well suited for detection of inhibitors acting by the desired histone peptide competitive mechanism and is applicable to testing other HMTs. Although AlphaScreen has significant advantages with its utility in a variety of epigenetic target assays, the primary screening data provided in this deposition should be used with caution due to the prevalence of screening artifacts. An AlphaScreen counterscreen is highly recommended to be run against any putative actives to eliminate non specific artifacts. Alternatively, one can use other AlphaScreen assays in PubChem to filter out promiscuous hits. Quinn et al. A chemiluminescence-based method for identification of histone lysine methyltransferase inhibitors. Mol Biosyst 6(5): 782-8. 2010. PMID: 20567762 [2] Baell,Holloway. New substructure filters for removal of pan assay interference compounds (PAINS) from screening libraries and for their exclusion in bioassays. J Med Chem. 53(7):2719-40. 2010. PMID: 20131845 NIH Molecular Libraries Probe Production Network [MLPCN] NIH Chemical Genomics Center [NCGC] Structural Genomics Consortium (SGC) NIH Grant: 5U54 MH084681-02
To each well of a 1,536w plate, 2ul of HMT enzyme (final 20nM) were added, using a nanoliter dispenser. The G9a- and GLP-inhibitor BIX-01294 (CID: 25150857) are used as an intraplate control, with a 16-point titration in duplicate. A Kalypsys pin-tool transferred 23nl of library compound solution in DMSO to each well. Following a 15 min incubation of enzyme with compounds at room temperature, 1ul mixture of b-H3K9 peptide substrate (final 500nM) and SAM cofactor (final 20uM) were added. Reactions were allowed to proceed at room temperature for 2 hours. Methylated b-H3K9 peptide product was detected with 0.5 ug/mL rabbit polyclonal anti-monomethyl histone H3K9 antibody (Abcam Inc., Cambridge, MA) and 20 ug/mL each streptavidin-coated donor and anti-rabbit IgG acceptor AlphaScreen beads. Antibody and beads were added in a 1ul dispense, for a final volume of 4ul, and plates were incubated, protected from the light, for 10 min at room temperature. Microplates were then read on an EnVision multilabel plate reader using the 1,536 plate HTS AlphaScreen aperture (excitation time 80 ms, measurement time 240 ms).
With `Cc1ccc2nc(/C(C#N)=C\c3ccc(OC(=O)c4cccs4)cc3)[nH]c2c1`, the Potency entry is “inactive”.

As for `COc1ccc(CNS(=O)(=O)c2cc3c4c(c2)CCN4C(=O)CC3)cc1`, the Potency entry is “inactive”. Regarding `CCc1ccc(N(C(=O)c2csnn2)C(C(=O)NC2CCCCC2)c2cccnc2)cc1` (configuration not stated), the activity, negative = inhibition was -4.95% [at 102 µM]. For the compound `CCc1ccc(NC(=O)N2CCN(C(=O)c3nsc4ccccc34)CC2)cc1`, the Potency result was “inactive”.

Regarding `Cc1nn(C(C)C(=O)NCCc2ccccc2)c(=O)c2c1sc1ccccc12` (configuration not stated), the Potency entry is “inactive”. On to `COc1ccccc1C(=O)NCCC(=O)NCC(c1ccco1)N1CCCCC1` (configuration not stated), for which the Potency entry is “inactive”.

`CCOc1ccccc1/C=N/NC(=O)CNC(=O)COc1ccccc1`: the activity, negative = inhibition is 1.78% [at 102 µM]. In the case of `CCc1ccccc1NC(=O)CSc1nnc(-c2ccccc2)c(-c2ccccc2)n1`, the Potency entry was “inactive”. Consider `Cc1cc(C)n(-c2ccc(Cl)c(C(=O)O)n2)n1`, for which the activity, negative = inhibition is 12.4% [at 102 µM]. Still for that read-out and setting: under `CCOc1ccccc1CNS(=O)(=O)c1cc(-c2cc(C)no2)ccc1C` stands 36% [at 102 µM]. Take `COc1ccc(/C(C)=N\NC(=O)c2ccc(-c3ccccc3)cc2)c(F)c1`: the Potency result is “inactive”. Still for that read-out and setting: under `CCOc1ccc(CNC(=O)c2cccc(Nc3nc4ccccc4n4nnnc34)c2)cc1OC` stands “inactive”; under `Cc1nc2cc(NCc3cccs3)ccc2n1C`, 7.94 µM (active); under `COC(=O)C1CCN(C(=O)c2ccc3oc(Cc4ccc(Cl)cc4)nc3c2)CC1`, “inactive”.

For `Cc1nn(CC(=O)Nc2nc3ccccc3s2)c(C)c1[N+](=O)[O-]`, the activity, negative = inhibition was 11.1% [at 0.501 µM]. Take `O=C1Cc2cc(S(=O)(=O)Nc3ccc(OC(F)(F)F)cc3)cc3c2N1CCC3`: the Potency result is “inactive”. On to `COc1ccc(C2C(=O)N(C3CCCCCC3)CC(=O)N2CCc2ccc(Cl)cc2)cc1OC` (configuration not stated), for which the Potency entry was “inactive”. In the case of `C/C(=N\NC(=O)COc1c(C)cccc1C)c1cccs1`, the Potency entry was “inactive”.

For the compound `COc1cc(OC)c(C(=O)Nc2ccc(N(C)C)cc2)cc1OC`, the Potency was 4.47 µM (active). Consider `CCc1noc(C)c1C(=O)NNC(=O)c1ccc(F)cc1`, for which the Potency entry was “inactive”. On the same count and under the same terms, under `CCOc1ccc(NC(=O)c2c(NC(=O)Cc3ccccc3)sc3c2CCC(C)C3)cc1` (configuration not stated) stands 2 µM (active); under `Cc1cc2nc(SCCN3CCOCC3)[nH]c2cc1C`, “inactive”; under `CCOC(=O)c1ccc(N2C(=O)CC(N3CC(C)OC(C)C3)C2=O)cc1` (configuration not stated), “inactive”.

As for `Cc1nc(SCCOc2ccc(Cl)cc2)[nH]c(=O)c1Cc1ccccc1`, the Potency entry was “inactive”.

`CCOc1ccc(S(=O)(=O)N(CC(=O)NCCSCc2ccc(C)cc2)c2ccccc2)cc1`: the Potency result is “inactive”. Regarding `O=C(CSC1=NS(=O)(=O)c2cc(F)ccc2N1)Nc1ccccc1F`, the Potency entry was “inactive”. For the compound `COc1ccc(N2CCN(C(=O)c3cccs3)CC2)cc1`, the Potency is 50.1 µM (active). Turning to `CCOc1ccc(NC(=O)CN(C)C(=O)Cn2c(=O)cnc3ccccc32)cc1OCC`, the Potency result was “inactive”.

Turning to `CCOC(=O)c1c(-c2ccc(C)cc2)csc1/N=C(\C)C1=C(O)c2ccccc2C1=O`, the Potency is 28.2 µM (active). Consider `COc1cccc(CNC(=O)C(NS(=O)(=O)c2ccc3nc(C)sc3c2)C(C)C)c1` (configuration not stated), for which the Potency result is “inactive”.

Take `Cc1cccc(NC(=O)Cn2cc(S(=O)(=O)Cc3ccccc3Cl)c3ccccc32)c1`: the Potency entry is “inactive”. On the same count and under the same terms, under `O=C(CN1C(=O)c2cccc3cccc(c23)C1=O)N1CCCCC1` stands “inactive”. Regarding `Cc1ccc(NC(=O)C(=O)NCC(c2cccnc2)N2CCOCC2)cc1` (configuration not stated), the Potency entry is “inactive”. In the case of `Nc1ccc(Nc2cc(O)c3ncccc3c2)cc1`, the Potency was 1.58 µM (active). With `COC(=O)Cn1cc(C(=O)c2cccs2)c2ccccc21`, the activity, negative = inhibition is 10.8% [at 12.7 µM].

Take `CCCC1CCC(=NNC(=S)NCCc2ccccc2)CC1` (configuration not stated): the Potency was 14.1 µM (active). Turning to `O=C(Nc1ccc(C2CC2(Cl)Cl)cc1)c1cccc([N+](=O)[O-])c1` (configuration not stated), the Potency result is “inactive”. The same measure, in the same setting: under `COc1ccc(C(=O)NC2CCN(C(=S)Nc3ccccc3)CC2)cc1` stands “inactive”. Take `Cc1ccn2c(Nc3ccc4c(c3)OCCO4)c(-c3ccc(C)s3)nc2c1`: the Potency entry is “inactive”. For the compound `COc1ccc(C2NC(=O)c3ccccc3N2)cc1` (configuration not stated), the Potency entry is “inactive”. On the same count and under the same terms, under `CC(OC(=O)CNS(=O)(=O)/C=C/c1ccccc1)C(=O)Nc1ccc(S(=O)(=O)N2CCCC2)cc1` (configuration not stated) stands 10 µM (active); under `COc1ccc(-c2nc3ccccc3c(=O)n2CCc2ccc(O)cc2)cc1`, “inactive”. On to `Cc1ccccc1NC(=O)COc1cccc2c1CCNC2=O`, for which the Potency entry was “inactive”. For the compound `CCc1ccccc1NC(=O)c1cnn(-c2ccc(F)cc2)c1C1CCNCC1`, the Potency entry was “inactive”. As to `CCCCOC(=O)c1ccc(N2C(=O)CC(N3CCN(C/C=C/c4ccccc4)CC3)C2=O)cc1` (configuration not stated), the Potency entry is “inactive”. As to `COc1ccc(-c2nn(CC(=O)Nc3ccccc3F)c3c2cnc2ccc(F)cc23)cc1`, the Potency entry was “inactive”. Still for that read-out and setting: the same measure for `COc1ccc(CN2C(=O)C(C)S/C2=N/N=C/c2ccco2)cc1` (configuration not stated): 50.1 µM (active); for `COc1ccc(/C=C/C(=O)N2CCCC2)cc1OC`: “inactive”; for `CCOc1cc(C(=O)O)ccc1OCCOc1ccccc1`: “inactive”. In the case of `CN1C(=O)c2[nH]nc(-c3ccc(F)cc3)c2C1c1ccccn1` (configuration not stated), the Potency entry was “inactive”.

With `CCC(Sc1nnc(-c2ccc(OC)cc2)c(-c2ccc(OC)cc2)n1)C(=O)NC1CCCCC1` (configuration not stated), the Potency result is “inactive”. The same measure, in the same setting: under `CC1CCN(S(=O)(=O)c2ccc3c(c2)N(CC(=O)NCc2ccccc2Cl)C(=O)CO3)CC1` stands “inactive”.

Regarding `CCOCCCNC(=O)C(NC(=O)CNC(=O)c1ccccc1)c1ccc(OC)cc1` (configuration not stated), the Potency is 15.8 µM (active).

With `Cc1ccc(C(=O)N/C(=C\c2cn(C)c3ccccc23)C(=O)N2CCN(C)CC2)cc1`, the Potency was 79.4 µM (active). `CCCn1c(SCC(N)=O)nnc1C(C)C`: the Potency result is “inactive”. Consider `COc1cc(-c2n[nH]c(=S)n2Cc2ccccc2)cc(OC)c1OC`, for which the Potency was 3.55 µM (active).

Consider `CC(=O)c1sc(N/N=C\c2ccc(C)cc2)nc1C`, for which the Potency result is “inactive”. In the case of `C/C(Cc1ccccc1)=N\NC(=O)CNC(=O)c1cccc(Br)c1`, the Potency result was “inactive”.

Consider `CN(C)[C@@H]1C(=O)C(C(N)=O)=C(O)[C@@]2(O)C(=O)C3=C(O)c4c(O)ccc(Cl)c4[C@@H](O)[C@H]3C[C@@H]12`, for which the Potency is 7.94 µM (active).

In the case of `Cc1ccc(C)c(N2CCN(S(=O)(=O)c3ccc4c(c3)C(C(C)C)C(=O)N4)CC2)c1` (configuration not stated), the Potency entry is “inactive”. The same measure, in the same setting: under `Cc1ccc(NC(=O)CN(C)C(=O)c2cccc(S(=O)(=O)N3CCCC3)c2)cc1` stands “inactive”.

`CC(NC(=O)c1cccc(S(=O)(=O)N2CCc3ccccc3C2)c1)c1ccco1` (configuration not stated): the Potency entry is “inactive”.
